Compound activity: PubChem BioAssay, The Scripps Research Institute Molecular Screening Center
DAX1 inh-1: NR0B1 (DAX1) inhibition | HEK293 Gal4-DAX1 luciferase reporter, luminescence | inhibition, % at 6.75 µM | P51843 | AID 504766 | actives 0.99% (n = 340,000);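 active = inhibition above the mean over all tested compounds plus 3 SD, cut at about 4.2% in these data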;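 note: 0% = DAX1-transfected cells with DMSO and 100% = empty-vector control cells with DMSO; inhibition shows as a rise in luminescence from relieved DAX1 repression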
Target sequence (P51843 207-470 limits assumed): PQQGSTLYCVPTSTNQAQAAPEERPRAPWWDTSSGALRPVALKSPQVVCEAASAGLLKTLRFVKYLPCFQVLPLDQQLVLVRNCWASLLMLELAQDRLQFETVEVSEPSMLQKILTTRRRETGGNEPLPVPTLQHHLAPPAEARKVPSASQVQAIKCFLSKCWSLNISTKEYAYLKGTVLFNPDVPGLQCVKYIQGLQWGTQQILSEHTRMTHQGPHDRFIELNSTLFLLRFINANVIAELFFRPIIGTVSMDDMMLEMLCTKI
hgDAF-12 ag: hgDAF-12 agonism, primary luciferase screen; HEK293 GAL4-hgDAF12 UAS-luciferase reporter, agonist luminescence; normalized to butyrate control; activation, % at 6.8 µM; actives 1.8% (n = 370,000); AID 687014;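 active = activation above a cutoff set at the mean of all screened compounds plus 3 SD, cut at about 10% in these data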;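 note: 0% = DMSO wells and 100% = sodium butyrate wells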
ssDAF12 agonist: S. stercoralis DAF-12 activation, primary screen | activation, % at 6.8 µM | actives 1% (n = 370,000) | AID 652126 | HEK293 ssDAF-12/GRIP1 lit1-tk-luc reporter, luminescence; % of 3 µM dafachronic acid response;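 active = activation above the mean over all tested compounds plus 3 SD, cut at about 0.9% in these data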;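 note: 0% = DMSO-only wells and 100% = 3 µM delta7-dafachronic acid wells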
hcDAF12 agonist: activates DAF-12 receptor from parasite H. contortus; HEK293 hcDAF-12 lit1-tk-luc reporter, luminescence; 0% DMSO, 100% Δ7-dafachronic acid; activation, % at 6.8 µM; actives 1.4% (n = 370,000);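 active = activation above the mean of all tested compounds plus 3 SD, cut at about 5.5% in these data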;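 note: 100% = response to 3 µM Δ7-dafachronic acid high control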
DAX1 inh-2: inhibitors of DAX1 repression of SF-1 activated StAR promoter. actives 1.1% (n = 370,000). inhibition, % at 6.8 µM. HEK293T StAR-luciferase reporter, SF-1/DAX-1 repression relief;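 active = inhibition above the mean over all tested compounds plus 3 SD, cut at about 3.6% in these data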;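 note: 0% = DAX-1 cells with DMSO and 100% = cells lacking DAX-1 with DMSO; higher inhibition means more luminescence from relief of DAX-1 repression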
Starred values were filed as active, the others as inactive; nt = no result shown. The list is not random: actives were taken first. Their share in the collection is about 4.1%.

SMILES | DAX1 inh-1 | hgDAF-12 ag | ssDAF12 agonist | hcDAF12 agonist | DAX1 inh-2
Cc1cccc(/C=N/NC(=O)c2ccc3c(c2)OCCO3)c1O | -3 | 6 | 1.1* | 4 | 0
C=CS(=O)(=O)N(Cc1ccc(F)cc1)C(=C)C(=O)OC | nt | -9 | -2 | -3 | -6
Clc1ccccc1N/N=C/c1ccc2c(c1)OCO2 | 4.3* | 10 | -1 | 4 | 2
COc1cccc(NC(=O)C(=O)NCCCN2CCCC2=O)c1 | 2 | 8 | 0 | 3 | 3.8*
COc1ccc2oc(=N)c(C(=O)Nc3ccc(F)cc3)cc2c1 | -1 | -1 | 0 | 0 | 0
COC(=O)c1ccc(CC(=O)c2nc3ccccc3s2)cc1 | -1 | 1 | 1.0* | 4 | 1
CN(Cc1ccc(Cl)cc1Cl)C(=O)CCNC(=O)c1ccco1 | 1 | -1 | -1 | -1 | 2
COC(=O)c1cnn(-c2nc3c(C)cccc3s2)c1C | 1 | 2 | 0 | 5.9* | 0
CCn1c(=O)c(-c2cc(=O)[nH][nH]2)c(O)c2ccccc21 | 1 | 3 | -1 | -1 | 0
Clc1ccc(OCc2noc(-c3ccsc3)n2)c(Cl)c1 | 8.3* | 11* | 0 | 2 | 2
CC1CCN(C(=O)C2CCC(CNc3c(N4CCCCC4)c(=O)c3=O)CC2)CC1 (configuration not stated) | 1 | -4 | -1 | 3 | 0
CN(C)/C=N/c1sc2c(c1C#N)CCCC2 | 1 | 8 | -1 | 1 | 1
Cn1cccc1/C=N/NC(=O)c1ccncc1 | nt | -1 | -1 | 6.2* | 0
COc1ccc(NC(=O)CCC(=O)N/N=C/c2ccncc2)cc1 | 5.5* | -1 | -1 | 0 | 0
Cc1cc(C)nc(N2CCC(C(=O)N(C)CCc3ccccn3)CC2)n1 | nt | 4 | -2 | 0 | 0
COCCNC(=O)/C(C#N)=C/c1ccc(OCc2ccccc2)cc1 | -1 | 2 | -1 | 0 | 0
Cc1cc2nc3c(c(C(F)(F)F)n2n1)CCCC3 | 6.3* | 0 | -1 | -1 | 0
Cn1cc(Br)c(C(=O)Nc2c(F)c(F)c(F)c(F)c2F)n1 | -1 | -2 | -2 | -1 | 1
CCCCc1nn2c(N)c(/C=C3\C=Nc4ccccc43)c(=O)nc2s1 | 0 | -3 | 2.7* | 4 | -1
O=C(CN1CCCC1)Nc1nc(-c2ccc3c(c2)CCN3C(=O)c2ccccc2F)cs1 | -1 | nt | nt | nt | nt
O=C(Nc1ccc(NC(=O)c2ccco2)cc1)c1ccco1 | 0 | 7 | -1 | 2 | 4.4*
CC(=O)N1CCc2cc(S(=O)(=O)NCC(=O)NCc3ccc(F)cc3)ccc21 | 0 | -2 | -1 | -1 | 0
CCCNS(=O)(=O)c1cc(CN2C(=O)c3cccnc3C2=O)ccc1OC | -1 | 0 | -1 | 0 | 0
CC(=O)O[C@H]1CC[C@@]2(C)C(CCC3C2CC[C@]2(C)OC(=O)CCC32)C1 (some centres not stated) | 5.0* | 0 | -1 | -1 | 1
COc1ccc(S(=O)(=O)NN(C)C(=O)c2nn(-c3ccccc3)ccc2=O)cc1 | 1 | 0 | -1 | 2 | -1
SMILES | DAX1 inh-1 | hgDAF-12 ag | ssDAF12 agonist | hcDAF12 agonist | DAX1 inh-2
Cc1ccc2oc(=O)c(/C=C(\O)c3cccs3)nc2c1 | 5.6* | 8 | 1 | 5.6* | 2
CCCC(=O)N1CCC[C@]2(CC[C@H](CCC(C)=O)O2)C1 | nt | -2 | -1 | 4 | 1
Cc1c(C(=O)N2CCc3ccccc32)oc2c1C(=O)CC(C)(C)C2 | 3 | 8 | 1 | 4 | 4.0*
CCOc1ccc(Nc2cc(C)nc3c(C)cccc23)cc1 | 4.9* | -2 | -2 | -2 | 0
Cc1nc(-c2cccc3ccccc23)ccc1C(=O)O | 1 | -1 | -1 | -2 | 0
C[C@@]12C[C@@H]3C(=O)N(Cc4ccccc4)CC(=O)N3[C@@H]1N(S(=O)(=O)c1ccccc1)c1ccccc12 | nt | -1 | -1 | -3 | 0
CCOC(=O)N1CCN(C(=O)c2cn(CC)c3ccc(S(=O)(=O)N4CCOCC4)cc3c2=O)CC1 | 0 | 1 | -1 | -1 | 2
COCc1cc(=O)n2c([nH]c3ccccc32)c1C#N | 0 | 3 | 1.2* | 0 | 0
O=C(CN1CCN(c2ccccc2)CC1)Nc1scc2c1c(=O)oc1ccccc12 | 4.7* | 0 | 0 | 0 | 1
